Shown are actives, neighbours in structure and some others; about 7.1% of the full set was active somewhere.
M1 antag = antagonists of rat M1 muscarinic receptor; P08482; CHO-M1 cells, Fluo-4 calcium, ACh EC80 antagonist mode; active compounds read low; B-score at 10 µM; hit rate 3.4% among 64,000;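 active = calcium fluorescence response, raw or row-and-column corrected B-score, differing from the plate sample mean either way at a set confidence level, mostly lower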
PTK2B oligo ant = blocks oligomerization of human Pyk2 in cells; Q293 cells, Pyk2 FERM NanoBiT luminescence; active compounds read low; hit rate 0.83% among 99,000; z-score (the deposit names both 25 µM and 10 µM);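 active = Z-score of -3 or lower, scaled per plate to the spread of control and sample wells; inactive = z-score above -3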;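 note: negative z-score means lost luminescence so less FERM oligomerization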
Target sequence (Q14289 whole entry, looked up): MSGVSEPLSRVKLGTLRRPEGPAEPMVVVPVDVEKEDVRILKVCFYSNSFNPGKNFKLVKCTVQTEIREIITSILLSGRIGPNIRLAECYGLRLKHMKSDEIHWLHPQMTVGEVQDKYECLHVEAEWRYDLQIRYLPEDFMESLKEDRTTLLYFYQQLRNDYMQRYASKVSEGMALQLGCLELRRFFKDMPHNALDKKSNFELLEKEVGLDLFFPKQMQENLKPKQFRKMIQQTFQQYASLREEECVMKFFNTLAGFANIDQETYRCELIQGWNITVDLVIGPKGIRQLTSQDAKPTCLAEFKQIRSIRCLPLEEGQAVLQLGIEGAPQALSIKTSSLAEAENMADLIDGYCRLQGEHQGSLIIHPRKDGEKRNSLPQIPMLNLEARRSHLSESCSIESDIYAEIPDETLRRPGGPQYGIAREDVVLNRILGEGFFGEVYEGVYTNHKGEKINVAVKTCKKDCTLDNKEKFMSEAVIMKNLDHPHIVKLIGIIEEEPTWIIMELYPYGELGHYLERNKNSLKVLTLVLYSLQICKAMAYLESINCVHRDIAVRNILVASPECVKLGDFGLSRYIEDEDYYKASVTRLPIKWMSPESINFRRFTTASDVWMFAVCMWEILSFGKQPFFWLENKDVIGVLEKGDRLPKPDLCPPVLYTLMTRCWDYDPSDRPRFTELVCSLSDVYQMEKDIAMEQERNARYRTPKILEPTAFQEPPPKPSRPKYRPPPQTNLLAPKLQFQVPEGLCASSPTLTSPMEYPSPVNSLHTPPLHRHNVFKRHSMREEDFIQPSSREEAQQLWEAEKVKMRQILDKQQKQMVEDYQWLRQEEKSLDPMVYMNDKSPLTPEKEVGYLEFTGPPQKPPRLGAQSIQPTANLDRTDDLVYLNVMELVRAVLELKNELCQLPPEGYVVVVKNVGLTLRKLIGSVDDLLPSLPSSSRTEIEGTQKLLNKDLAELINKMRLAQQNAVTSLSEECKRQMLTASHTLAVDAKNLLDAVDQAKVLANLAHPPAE
Cav3 T inh = blocks human Cav3.2 T-type calcium channel. Cav3.2-expressing cells, Fluo-4 calcium fluorescence FDSS; active compounds read low. B-score at 10 µM. hit rate 4% among 100,000;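 active = single-dose well whose peak fluorescence ratio is a statistical outlier from its plate by either plate-standardised score or position-corrected B-score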
M1 ag = agonists of M1 muscarinic receptor | hit rate 3% among 64,000 | AID 626 | B-score at 10 µM | CHO-M1 cells, Fluo-4 calcium fluorescence, agonist mode; active compounds read high;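 active = fluorescence rise, raw or as B-score row- and column-corrected plate score, outside the 99.7% band of its plate's samples, either direction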
M1 antag conf = M1 muscarinic receptor (rat) antagonism, confirmed. calcium response (max-min fluorescence) at 10 µM. shares compounds with M1 antag. hit rate 43% among 1,700. CHO-M1 cells, Fluo-4 calcium, ACh EC80 antagonism; active compounds read low;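 active = calcium response below the same-plate mean of wells given acetylcholine alone at its 80%-effect dose, minus 3 SD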
mGluR4 antag = mGluR4 (human) activity, M1 antagonist secondary assay; shares compounds with M1 antag; CHO-mGluR4 calcium flux, Fluo-4 fluorescence, glutamate EC80; active compounds read low; fluorescence response (max-min) at 10 µM; hit rate 0.9% among 1,700; AID 678;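 active = fluorescence response below the plate's average for near-maximal glutamate wells, less 3 SD of those wells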;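 note: raw unnormalized fluorescence span taken in the window right after glutamate addition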
A number is an active result; n = inactive; x = not tested or not shown.

SMILES	M1 antag	PTK2B oligo ant	Cav3 T inh	M1 ag	M1 antag conf	mGluR4 antag
CN1CCc2c(c3c(n2C)CCN(C)[C@@H]3c2cccnc2)[C@H]1c1cccnc1	-3.05	x	x	n	n	n
CCn1c(=N)n(CC(=O)c2ccco2)c2ccccc21	-4	n	n	n	n	n
Cc1ccc(C)c(N2CCN(C(=O)CCn3c(=S)[nH]c4cc5c(cc4c3=O)OCO5)CC2)c1	x	n	n	x	x	x
CSc1ccc(C(C(C(=O)c2cccs2)N2CCOCC2)N2CCOCC2)cc1 (centres undefined)	-3.4	n	n	n	n	n
CCCNc1cc(C)c(C#N)c2nc3ccccc3n12	x	n	n	x	x	x
COCCNC(=O)/C(C#N)=C/c1c(N2CC(C)OC(C)C2)nc2ccccn2c1=O (centres undefined)	x	n	x	x	x	x
O=C(O)CCC(=O)Nc1ccc(S(=O)(=O)Nc2nccs2)cc1	-11.4	x	n	n	n	n
CCOC(=O)c1ccc(NC(=O)c2ccc(CN3CCOCC3)cc2)cc1	-7.3	n	n	n	418	n
COc1ccc(Cc2nc3ccc(S(N)(=O)=O)cc3[nH]2)cc1OC	-2.9	x	n	n	n	n
O=S1(=O)CC=C(CSc2nc3ccccc3[nH]2)C1	-2.3	n	n	n	n	n
O=C(NC1CCCCC1)n1c(=O)oc2ccccc21	-15	n	n	n	n	n
Cc1ccc(C)n1-c1ccc(-c2nnc3n2CCCCC3)s1	-1.4	n	n	n	n	n
Cc1ccccc1OCC(O)Cn1c(NCc2ccccc2)nc2c1c(=O)[nH]c(=O)n2C (centres undefined)	x	n	n	x	x	x
c1ccc2sc(SN3CCOCC3)nc2c1	n	n	n	n	x	x
CCOC(=O)N1CCC(N2Cc3cccc(C(=O)NCc4ccccn4)c3C2=O)CC1	-2.5	x	n	n	500	n
Cc1cccc(-n2c(SCc3ccc(C#N)cc3)nnc2-c2c[nH]c3ccccc23)c1	x	n	x	x	x	x
CCCC(CCC)C(=O)OC1C[C@H]2CC[C@@H](C1)[N+]2(C)C (some centres undefined)	-15	x	n	n	30	n
CCOC(=O)N1CCN(C(=O)c2ccc3c(=O)n(CCC4=CCCCC4)c(=O)[nH]c3c2)CC1	-6.8	n	n	n	191	n
O=S(=O)(NCCc1csc(-c2cccnc2)n1)c1ccc(Cl)s1	n	x	n	n	x	x
CN(C)S(=O)(=O)N(CC(=O)Nc1ccccc1)c1ccccc1	x	n	n	x	x	x
COc1cc2nc(N3CCNCC3)nc(N)c2cc1OC	-1.4	n	n	n	n	n
COc1ccc(CNC(=O)CN(CC2CCCO2)C(=O)CNS(=O)(=O)c2ccccc2)cc1 (centres undefined)	-2.4	n	x	n	n	n
COc1cc(NS(=O)(=O)c2ccc(NC(=O)c3ccco3)cc2)nc(OC)n1	-2.23	n	n	n	n	n
COc1ccc(-c2ccc(C#N)c(OC(=O)c3c(Cl)cccc3Cl)n2)cc1	x	n	n	x	x	x
CCOC(=O)Oc1ccc2oc(=O)cc(C)c2c1	x	n	n	x	x	x
SMILES	M1 antag	PTK2B oligo ant	Cav3 T inh	M1 ag	M1 antag conf	mGluR4 antag
CCc1nc(NCC2CCCO2)c(C#N)c2c1COC(C)(C)C2 (centres undefined)	n	n	n	n	x	x
CN(C(=O)c1cccc(C#N)c1)c1nnc(C2CCCO2)s1 (centres undefined)	-4.54	n	n	n	n	n
CCN(CC)CCCn1c(C)cc2c(c1=O)C(c1cccc(Cl)c1)C(C#N)=C(N)O2 (centres undefined)	-4.91	n	x	n	n	n
Cc1ccc(C)c(NC(=S)N(CCc2nc3cc(C)c(C)cc3[nH]2)Cc2cccnc2)c1	x	n	n	x	x	x
COc1ccc(C(C(C(=O)c2ccco2)N2CCOCC2)N2CCOCC2)cc1 (centres undefined)	n	n	n	n	x	x
Cc1ccc(CN2CCNC(=O)C2CC(=O)O)cc1 (centres undefined)	n	x	x	n	x	x
Nc1[nH]c(=S)[nH]c(=O)c1-c1ccccc1	-2.3	n	n	n	n	n
O=C(CCN1CCc2ccccc2CC1)c1ccc2c(c1)OCCO2	-3.86	n	n	n	215	n
CCc1ccccc1NC1c2ccccc2C(=O)N1Cc1ccco1 (centres undefined)	-2.16	x	n	n	n	n
CCC(NC(C)C)C(O)c1ccc(O)c(O)c1 (centres undefined)	-14	x	n	n	n	n
CCOC(=O)CC1=C(C(=O)OCC)C(c2ccc(C)o2)C(C#N)=C(N)O1 (centres undefined)	n	n	n	n	x	x
COc1cc(-c2cc(C(=O)N3CCN(c4ccccn4)CC3)c3ccccc3n2)cc(OC)c1OC	-3.8	n	n	n	n	n
CC(=O)Nc1ccc(CN2CCCCCCC2)cc1	-1.9	n	n	n	488	n
CCc1cc2c(NCCN3CCCCC3)ncnc2s1	-4.3	n	n	n	534	n
COC(=O)Nc1nc2c(s1)CCCC2	-3.1	n	n	n	n	n
O=S(=O)(Nc1ncccc1O)c1ccc(Cl)cc1	n	n	n	n	x	x
COc1cc(CNC2CCCCCC2)cc(OC)c1	x	n	n	x	x	x
Cc1c(C(=O)NCCN2CCOCC2)oc2ccc(S(=O)(=O)N3CCCCCC3)cc12	n	n	n	n	x	x
CCOC(=O)C1=C(C)NC2=C(C(=O)CCC2)C1c1cn(Cc2ccc(Cl)cc2Cl)nc1-c1ccccc1 (centres undefined)	x	n	x	x	x	x
COc1cccc(OC)c1C(=O)N1CCN(Cc2ccccc2C(F)(F)F)CC1	-3	n	n	n	n	n
CN1CCCC(OC(=O)c2cc(Br)ccc2Cl)C1 (centres undefined)	-6.6	n	n	n	412	n
COc1ccc2cc(Br)ccc2c1CC(=O)NC1CC(C)(C)NC(C)(C)C1	x	n	n	x	x	x
C[C@H]1[C@@H](OC(=O)CCC(=O)O)O[C@@H]2OC3(C)CC[C@H]4[C@H](C)CC[C@@H]1[C@@]24OO3	x	x	n	x	x	x
Cc1cc(Cl)ccc1OC(C)C(=O)Nc1ccccc1N1CCOCC1 (centres undefined)	n	n	x	n	x	x
O=C1CC(N2CCN(C/C=C/c3ccccc3)CC2)C(=O)N1CCc1ccccc1 (centres undefined)	-4	n	n	n	422	n
CCn1c(=O)c(C(=O)Nn2c(C)nc3ccccc3c2=O)c(O)c2ccccc21	-13.6	n	-6.15	n	n	n
CCN1CCN(Cc2ccc(NC(=O)Nc3ccccc3Cl)cc2)CC1	-3	x	n	n	n	n
Cc1cc(Cn2ccnc2)c(C)cc1Cn1ccnc1	-2	n	n	n	n	n
CCCNC(=O)C1=C(C)C(=O)OC12CCC(C)CC2 (centres undefined)	-2.2	x	n	n	n	n
